Like-named read-outs stand apart in the source and are kept apart here.

One experiment relates to T1, PKAC-alpha.
T1 construct: gene PRKACA
The settings on record: concentration: 1 μM, replicates: in singlicate; n = 1.

The test system of the next experiment is T2, PKAC-beta.
T2 construct: gene PRKACB
The settings on record: concentration: 1 μM, replicates: in singlicate; n = 1.

The subject of the next experiment is PKMYT1. The settings on record: concentration: 1 μM, replicates: in singlicate; n = 1.
The subject of a further experiment is PKN1. Particulars: concentration: 1 μM, replicates: in singlicate; n = 1.
In a further experiment the test system is PKN2. The settings on record: concentration: 1 μM, replicates: in singlicate; n = 1.
The next experiment relates to PLK1. The settings on record: n = 1.
Another experiment relates to PLK2. Particulars: concentration: 1 μM, replicates: in singlicate; n = 1.
Another experiment has as its system PLK3. Particulars: concentration: 1 μM, replicates: in singlicate; n = 1.
For another experiment, the system named is PLK4. Particulars: concentration: 1 μM, replicates: in singlicate; n = 1.
A further experiment has as its system PRKCD. The settings on record: concentration: 1 μM, replicates: in singlicate; n = 1.
A further experiment has as its system PRKCE. Particulars: concentration: 1 μM, replicates: in singlicate; n = 1.
For the next experiment, the system named is PRKCH. Particulars: concentration: 1 μM, replicates: in singlicate; n = 1.
The subject of the next experiment is PRKCI. Particulars: concentration: 1 μM, replicates: in singlicate; n = 1.
The test system of a further experiment is PRKCQ. Particulars: concentration: 1 μM, replicates: in singlicate; n = 1.
For a further experiment, the system named is PRKD1. The settings on record: concentration: 1 μM, replicates: in singlicate; n = 1.
Another experiment concerns PRKD2. Particulars: concentration: 1 μM, replicates: in singlicate; n = 1.
A further experiment has as its system PRKD3. Particulars: concentration: 1 μM, replicates: in singlicate; n = 1.
Another experiment has as its system PRKG1. The settings on record: concentration: 1 μM, replicates: in singlicate; n = 1.
The next experiment relates to PRKG2. The settings on record: concentration: 1 μM, replicates: in singlicate; n = 1.
In the next experiment the test system is T3, PRKR.
T3 construct: gene EIF2AK2
Particulars: concentration: 1 μM, replicates: in singlicate; n = 1.

Where [1] appears, read: concentration: 1 μM, replicates: in singlicate.
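Further: KINOMEscan kinase panel screen.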

Consider `COc1cc2ncn(-c3cc(OCc4ccncc4Br)c(C(N)=O)s3)c2cc1OC` [GW854278], for which the “%Inh” value was 0% in the experiment with PKAC-alpha; 0% in the experiment with PKAC-beta; 0% with PKMYT1; 10% with PKN1; 0% with PKN2; 99.9% with PLK1 (setting [1]). Besides, the “%Inh” value in the experiment with PLK2 turned out to be 99.7%; with PLK3, 99.2%; in the experiment with PLK4, 4%; in the experiment with PRKCD it was 7%; in the experiment with PRKCE it was 7%; with PRKCH it was 0%. The “%Inh” value in the experiment on PRKCI is recorded as 13%; in the experiment on PRKCQ, 22%; in the experiment with PRKD1 it was 0%; in the experiment with PRKD2, 11%; in the experiment on PRKD3 it was 0%; with PRKG1 it was 0%. Further, the “%Inh” value in the experiment on PRKG2 and with PRKR was 0% in each case.

Take `COc1cccc(C2=C(N(C)c3ccccc3)C(=O)NC2=O)c1` [SB-334865]: the “%Inh” value in the experiment on PKAC-alpha came out at 0%; in the experiment on PKAC-beta, 0%; in the experiment on PKMYT1, 1%; in the experiment on PKN1, 0%; in the experiment with PKN2, 0%; with PLK1 (setting [1]) it was 0%. Moreover, the “%Inh” value was found to be 0% with PLK2; 0% with PLK3; 17% with PLK4; 0% with PRKCD; 25% in the experiment on PRKCE; 5% in the experiment with PRKCH. The “%Inh” value with PRKCI worked out at 7%; in the experiment with PRKCQ it was 0%; with PRKD1, 6%; in the experiment with PRKD2, 0%; in the experiment on PRKD3, 10%; in the experiment with PRKG1, 0%. Further, the “%Inh” value with PRKG2 and with PRKR was 0% each time.

In the case of `CCS(=O)(=O)c1ccc(OC)c(Nc2ncc(-c3ccc(F)cc3)o2)c1.Cl` [GW591947], the “%Inh” value in the experiment on PKAC-alpha amounted to 0%; in the experiment on PKAC-beta, 14%; in the experiment with PKMYT1, 7%; in the experiment with PKN1 it was 0%; in the experiment on PKN2, 15%; in the experiment on PLK1 (setting [1]), 0%. Also, the “%Inh” value in the experiment on PLK2 is listed as 0%; with PLK3, 0%; with PLK4, 0%; in the experiment with PRKCD it was 2%; with PRKCE it was 0%; with PRKCH, 18%. Moreover, the “%Inh” value in the experiment with PRKCI is reported as 11%; in the experiment on PRKCQ, 0%; with PRKD1, 0%; in the experiment with PRKD2, 0%; in the experiment on PRKD3 it was 0%; with PRKG1 it was 45%. In addition, the “%Inh” value in the experiment with PRKG2 and in the experiment with PRKR was 0% each time.

Consider `Nc1n[nH]c2nnc(-c3ccccc3)c(-c3ccccc3)c12` [GW554060], for which the “%Inh” value is given as 0% in the experiment with PKAC-alpha; 16% with PKAC-beta; 0% in the experiment on PKMYT1; 20% in the experiment on PKN1; 3% in the experiment with PKN2; 8% in the experiment with PLK1 (setting [1]). For the same molecule, the “%Inh” value came to 0% with PLK2; 0% in the experiment on PLK3; 0% in the experiment with PLK4; 3% with PRKCD; 15% with PRKCE; 14% in the experiment with PRKCH. In addition, the “%Inh” value in the experiment on PRKCI worked out at 16%; with PRKCQ, 12%; in the experiment on PRKD1, 0%; in the experiment on PRKD2, 0%; in the experiment on PRKD3, 17%; with PRKG1, 0%. For the same molecule, the “%Inh” value in the experiment on PRKG2 and with PRKR was 0% each time.

As to `Nc1nccc2scc(-c3ccc4c(c3)CCN4C(=O)Cc3ccccc3)c12` [GSK2576924], the “%Inh” value in the experiment on PKAC-alpha was determined as 8%; in the experiment on PKAC-beta it was 0%; with PKMYT1, 1%; with PKN1, 0%; with PKN2, 0%; with PLK1 (setting [1]), 6%. Moreover, the “%Inh” value with PLK2 came to 1%; in the experiment on PLK3 it was 0%; in the experiment with PLK4, 6%; in the experiment on PRKCD, 0%; with PRKCE it was 0%; with PRKCH, 31%. Besides, the “%Inh” value in the experiment on PRKCI is reported as 20%; in the experiment on PRKCQ, 0%; in the experiment with PRKD1 it was 0%; in the experiment on PRKD2, 16%; with PRKD3, 11%; with PRKG1, 10%. For the same molecule, the entries for the “%Inh” value with PRKG2 and in the experiment on PRKR were 12% and 8%, respectively.

For the molecule `Cl.NS(=O)(=O)c1cccc(Nc2cc(-c3ccc(F)cc3)n[nH]2)c1` [GW824645], the “%Inh” value was 7% in the experiment on PKAC-alpha; 0% in the experiment with PKAC-beta; 0% with PKMYT1; 0% in the experiment with PKN1; 0% in the experiment on PKN2; 0% in the experiment with PLK1 (setting [1]). The “%Inh” value in the experiment on PLK2 is on record as 20%; in the experiment with PLK3 it was 23%; with PLK4 it was 10%; in the experiment with PRKCD it was 5%; in the experiment on PRKCE, 12%; in the experiment on PRKCH it was 0%. The “%Inh” value in the experiment with PRKCI was found to be 0%; with PRKCQ, 0%; in the experiment with PRKD1 it was 0%; in the experiment on PRKD2, 5%; in the experiment on PRKD3, 0%; with PRKG1, 0%. Besides, the “%Inh” value in the experiment with PRKG2 and in the experiment on PRKR was 0% each time.

`CN1C(=O)C(Nc2ccccc2)=C(c2ccccc2)C1=O` [SB-300079]: the “%Inh” value in the experiment with PKAC-alpha was 2%; with PKAC-beta it was 0%; in the experiment on PKMYT1 it was 2%; in the experiment with PKN1, 0%; with PKN2, 0%; in the experiment on PLK1 (setting [1]), 4%. Moreover, the “%Inh” value is given as 12% in the experiment with PLK2; 16% in the experiment on PLK3; 0% in the experiment with PLK4; 7% with PRKCD; 16% in the experiment with PRKCE; 0% in the experiment with PRKCH. The “%Inh” value in the experiment with PRKCI was found to be 0%; with PRKCQ, 0%; with PRKD1, 0%; in the experiment with PRKD2, 0%; with PRKD3, 0%; in the experiment with PRKG1, 18%. In addition, the “%Inh” value came to 0% in the experiment on PRKG2 and 76% in the experiment on PRKR.

Regarding `O=c1cc(N2CCOCC2)nc2n(Cc3ccc(F)c(Cl)c3)ccn12` [GSK2297099], the “%Inh” value with PKAC-alpha is given as 0%; with PKAC-beta, 0%; in the experiment with PKMYT1, 10%; in the experiment on PKN1 it was 11%; in the experiment on PKN2, 0%; in the experiment with PLK1 (setting [1]), 54%. Also, the “%Inh” value turned out to be 0% in the experiment with PLK2; 6% in the experiment with PLK3; 0% in the experiment on PLK4; 0% with PRKCD; 0% with PRKCE; 12% in the experiment with PRKCH. Also, the “%Inh” value with PRKCI came out at 0%; in the experiment on PRKCQ it was 26%; with PRKD1 it was 0%; in the experiment on PRKD2, 0%; in the experiment on PRKD3, 12%; with PRKG1, 0%. The figures for the “%Inh” value in the experiment with PRKG2 and in the experiment on PRKR were 0% and 15%, respectively.

On to `COc1cc2ncn(-c3cc(OCc4ccncc4)c(C(N)=O)s3)c2cc1OC` [GSK336313], for which the “%Inh” value with PKAC-alpha was determined as 0%; with PKAC-beta it was 0%; in the experiment on PKMYT1, 0%; in the experiment on PKN1 it was 31%; in the experiment with PKN2, 0%; in the experiment with PLK1 (1 µM), 81%. Further, the “%Inh” value in the experiment on PLK2 amounted to 96.6%; in the experiment with PLK3, 55%; with PLK4, 7%; in the experiment with PRKCD, 0%; with PRKCE, 1%; with PRKCH, 0%. The “%Inh” value stood at 0% in the experiment with PRKCI; 0% in the experiment on PRKCQ; 47% with PRKD1; 3% in the experiment with PRKD2; 15% with PRKD3; 0% in the experiment with PRKG1. For the same molecule, the “%Inh” value in the experiment with PRKG2 and in the experiment on PRKR was 0% each time.

Regarding `COc1ccc(-c2cc3c(C)nc(N)nc3n([C@H]3CC[C@H](OCCO)CC3)c2=O)cn1`, the “%Inh” value is 3% in the experiment on PKAC-alpha; 0% with PKAC-beta; 0% with PKMYT1; 5% with PKN1; 0% in the experiment with PKN2; 0% in the experiment on PLK1 (setting [1]). The “%Inh” value came to 0% in the experiment with PLK2; 0% in the experiment with PLK3; 1% with PLK4; 2% in the experiment with PRKCD; 14% with PRKCE; 0% in the experiment on PRKCH. In addition, the “%Inh” value in the experiment with PRKCI is reported as 18%; in the experiment with PRKCQ, 0%; in the experiment on PRKD1, 2%; with PRKD2 it was 0%; in the experiment with PRKD3 it was 9%; in the experiment on PRKG1, 0%. Further, the “%Inh” value with PRKG2 and in the experiment with PRKR was 0% in each case.

Take `Cc1ccccc1COc1cc(-n2cnc3cc(Cl)ccc32)sc1C(N)=O` [GW813349]: the “%Inh” value with PKAC-alpha is given as 0%; in the experiment with PKAC-beta it was 21%; in the experiment with PKMYT1, 0%; in the experiment with PKN1, 7%; with PKN2, 0%; with PLK1 (setting [1]), 97%. The “%Inh” value turned out to be 92.4% in the experiment on PLK2; 92.8% in the experiment with PLK3; 2% in the experiment on PLK4; 12% in the experiment on PRKCD; 2% with PRKCE; 0% with PRKCH. Also, the “%Inh” value amounted to 20% in the experiment with PRKCI; 1% with PRKCQ; 7% in the experiment on PRKD1; 0% with PRKD2; 0% in the experiment on PRKD3; 8% with PRKG1. Moreover, the figures for the “%Inh” value in the experiment on PRKG2 and with PRKR were 7% and 0%, respectively.

(Values after PMC5540273 (PLoS ONE, 2017).)
